# Source: the supplement of paper PMC8728848
# The entries come from a sample that favours the strongest signals as a whole.
# How the values were obtained:
# Assay in all cases: glycan array binding signal (z-score within array); higher = stronger binding
# Conditions in all cases: glycan notation: IUPAC condensed, linker removed
# [1] = molecular target: GlcNAc(b1-3)Gal(b1-4)GlcNAc(b1-3)Gal(b1-4)GlcNAc(b1-2)Man(a1-3)[GlcNAc(b1-3)Gal(b1-4)GlcNAc(b1-3)Gal(b1-4)GlcNAc(b1-2)Man(a1-6)]Man(b1-4)GlcNAc(b1-4)GlcNAc
# Procedure, shortened: (§1)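 Columns mapping to the same glycan were averaged after glycan names were converted to IUPAC-condensed notation. The data come from 3228 arrays in the Consortium for Functional Glycomics database, limited to those with an available protein sequence. Binding is reported as a within-array Z-score averaged across arrays of one protein sequence and across linkers.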
# [2] = molecular target: GlcNAc(b1-3)Gal(b1-4)GlcNAc(b1-3)[GlcNAc(b1-3)Gal(b1-4)GlcNAc(b1-3)]GalNAc
# Procedure, shortened: as §1
# [3] = molecular target: GlcNAc(b1-4)GlcNAc(b1-4)GlcNAc(b1-4)GlcNAc(b1-4)GlcNAc
# Procedure, shortened: as §1
# [4] = molecular target: Kdn(a2-6)Gal(b1-4)GlcNAc
# Procedure, shortened: as §1
# [5] = molecular target: Man(a1-2)Man(a1-3)[Man(a1-6)]Man(a1-6)[Man(a1-2)Man(a1-3)]Man(b1-4)GlcNAc(b1-4)GlcNAc
# Procedure, shortened: as §1
# [6] = molecular target: Man(a1-3)[Man(a1-6)]Man(a1-6)[Man(a1-3)]Man
# Procedure, shortened: as §1
# [7] = molecular target: Neu5Ac(a2-3)Gal(b1-3)GalNAc(b1-4)[Neu5Ac(a2-3)]Gal(b1-4)Glc
# Procedure, shortened: as §1
# [8] = molecular target: Neu5Ac(a2-3)Gal(b1-3)GlcNAc(b1-2)Man
# Procedure, shortened: as §1
# [9] = molecular target: Neu5Ac(a2-3)Gal(b1-4)GlcNAc(b1-2)Man
# Procedure, shortened: as §1
# [10] = molecular target: Neu5Ac(a2-3)Gal(b1-4)GlcNAc(b1-2)Man(a1-3)[Neu5Ac(a2-3)Gal(b1-4)GlcNAc(b1-2)Man(a1-6)]Man(b1-4)GlcNAc(b1-4)[Fuc(a1-6)]GlcNAc
# Procedure, shortened: as §1
# [11] = molecular target: Neu5Ac(a2-3)Gal(b1-4)GlcNAc(b1-2)[Neu5Ac(a2-3)Gal(b1-4)GlcNAc(b1-4)]Man(a1-3)[GlcNAc(b1-4)][Neu5Ac(a2-3)Gal(b1-4)GlcNAc(b1-2)[Neu5Ac(a2-3)Gal(b1-4)GlcNAc(b1-6)]Man(a1-6)]Man(b1-4)GlcNAc(b1-4)GlcNAc
# Procedure, shortened: as §1
# [12] = molecular target: Neu5Ac(a2-3)Gal(b1-4)GlcNAc(b1-3)Gal(b1-4)GlcNAc(b1-3)Gal(b1-4)GlcNAc(b1-2)Man(a1-3)[Neu5Ac(a2-3)Gal(b1-4)GlcNAc(b1-3)Gal(b1-4)GlcNAc(b1-3)Gal(b1-4)GlcNAc(b1-2)Man(a1-6)]GalNAc
# Procedure, shortened: as §1
# [13] = molecular target: Neu5Ac(a2-3)Gal(b1-4)GlcNAc(b1-3)Gal(b1-4)GlcNAc(b1-3)[Neu5Ac(a2-3)Gal(b1-4)GlcNAc(b1-3)Gal(b1-4)GlcNAc(b1-6)]GalNAc
# Procedure, shortened: as §1
# [14] = molecular target: Neu5Ac(a2-3)Gal(b1-4)[Fuc(a1-3)]GlcNAc(b1-2)Man
# Procedure, shortened: as §1
# [15] = molecular target: Neu5Ac(a2-3)Gal(b1-4)[Fuc(a1-3)]GlcNAc(b1-3)GalNAc
# Procedure, shortened: as §1
# [16] = molecular target: Neu5Ac(a2-3)[GalNAc(b1-4)]Gal(b1-4)Glc
# Procedure, shortened: as §1
# [17] = molecular target: Neu5Ac(a2-6)Gal
# Procedure, shortened: as §1
# [18] = molecular target: Neu5Ac(a2-6)Gal(b1-4)GlcNAc(b1-2)Man
# Procedure, shortened: as §1
# [19] = molecular target: Neu5Ac(a2-6)Gal(b1-4)GlcNAc(b1-2)Man(a1-3)Man(b1-4)GlcNAc(b1-4)GlcNAc
# Procedure, shortened: as §1
# [20] = molecular target: Neu5Ac(a2-6)Gal(b1-4)GlcNAc(b1-2)Man(a1-6)[GlcNAc(b1-2)Man(a1-3)]Man(b1-4)GlcNAc(b1-4)GlcNAc
# Procedure, shortened: as §1
# [21] = molecular target: Neu5Ac(a2-6)Gal(b1-4)GlcNAc(b1-3)Gal(b1-3)GlcNAc
# Procedure, shortened: as §1
# [22] = molecular target: Neu5Ac(a2-6)Gal(b1-4)GlcNAc(b1-3)Gal(b1-4)GlcNAc(b1-3)Gal(b1-4)GlcNAc(b1-2)Man(a1-3)[Neu5Ac(a2-6)Gal(b1-4)GlcNAc(b1-3)Gal(b1-4)GlcNAc(b1-3)Gal(b1-4)GlcNAc(b1-2)Man(a1-6)]GalNAc
# Procedure, shortened: as §1
# [23] = molecular target: Neu5Ac(a2-6)Gal(b1-4)GlcNAc(b1-3)Gal(b1-4)GlcNAc(b1-3)[Neu5Ac(a2-6)Gal(b1-4)GlcNAc(b1-3)Gal(b1-4)GlcNAc(b1-6)]GalNAc
# Procedure, shortened: as §1
# [24] = molecular target: Neu5Ac(a2-8)Neu5Ac
# Procedure, shortened: as §1
# [25] = molecular target: Neu5Ac(a2-8)Neu5Ac(a2-3)[GalNAc(b1-4)]Gal(b1-4)Glc
# Procedure, shortened: as §1
# [26] = molecular target: Neu5Ac9Ac(a2-3)Gal(b1-4)GlcNAc
# Procedure, shortened: as §1
# [27] = molecular target: Neu5Gc(a2-6)GalNAc
# Procedure, shortened: as §1
# [28] = molecular target: Neu5Gc(b2-6)Gal(b1-4)GlcNAc
# Procedure, shortened: as §1
binder,measurement,setting,value
"HA-00510 (Pseudomonas aeruginosa), Q02V39_PSEAB (protein) GVPIVNIATPNGAGLSNNHFRDYNVGANGLILNNATGKTQGTQLGGIILGNPNLKGQAAQVILNQVTGGNRSTLAGYTEVAGQSARVIVANPHGITCQGCGFINTPRATLTTGKPIMDGQRLERFQVDGGDIVVEGAELNVGNLEQFDLITRSAKLNAKLYAKNLNIVTGRNDVQADSLQATPRAADGSEKPQLAIDSSALGGMYAGAIRLVGTEQGVGVKLAGDMAASGGDIRIDASGKLSLAQASSQGDLKIAAQAVELNGKTYAGGSAEIRSAEELVNRQS",glycan array binding signal (z-score),[1],4.3
same,glycan array binding signal (z-score),[2],-0.255
same,glycan array binding signal (z-score),[3],0.345
same,glycan array binding signal (z-score),[4],-0.045
same,glycan array binding signal (z-score),[5],-0.534
same,glycan array binding signal (z-score),[6],-0.502
same,glycan array binding signal (z-score),[7],0.112
same,glycan array binding signal (z-score),[8],-0.852
same,glycan array binding signal (z-score),[9],1.18
same,glycan array binding signal (z-score),[10],0.601
same,glycan array binding signal (z-score),[11],0.048
same,glycan array binding signal (z-score),[12],3.77
same,glycan array binding signal (z-score),[13],-0.447
same,glycan array binding signal (z-score),[14],-1.16
same,glycan array binding signal (z-score),[15],2.86
same,glycan array binding signal (z-score),[16],-0.269
same,glycan array binding signal (z-score),[17],0.437
same,glycan array binding signal (z-score),[18],2.52
same,glycan array binding signal (z-score),[19],-0.14
same,glycan array binding signal (z-score),[20],-0.425
same,glycan array binding signal (z-score),[21],2.34
same,glycan array binding signal (z-score),[22],3.69
same,glycan array binding signal (z-score),[23],2.75
same,glycan array binding signal (z-score),[24],0.611
same,glycan array binding signal (z-score),[25],-0.094
same,glycan array binding signal (z-score),[26],0.419
same,glycan array binding signal (z-score),[27],-0.059
same,glycan array binding signal (z-score),[28],-0.019
